Laboratory results taken from PubChem BioAssay AID1159580 (chemical genetic matrix, 2015).
Values joined by “and” are separate entries in the source; they are usually repeats but may differ in a detail not shown here. Equal entries are not always repeated. The whole screen tested about 5,500 compounds, of which about 2,000 (36%) were called active. Another 18% or so got no clear call; they are omitted. Rule as the data show it: active = normalized growth mostly below about 0.91 (no sharp cut-off); inconclusive = no clear call, values can overlap the other calls; inactive = mostly above about 0.92. The list shows a part of the results.

Assay: chemical genetic growth profiling, strain panel (AID 1159580);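 also: tested at 20 µM; growth read once vehicle control cultures reached saturation at 30 °C; 1 = growth at the plate median or of vehicle wells; lower values mean less growth of the strain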
Details: S. cerevisiae deletion strains, growth OD

Measured: normalized growth

COc1cc(O)cc(OC)c1OC
inactive: locus YAL013W, strain DEP1, active compounds read low 1.05 | locus YAL021C, strain ccr4, active compounds read low 0.982 | locus YAL026C, strain drs2, active compounds read low 0.974 | locus YAL030W, strain snc1, active compounds read low 0.977 | locus YBL061C, strain skt5, active compounds read low 0.98 | locus YBR009C, strain hhf1, active compounds read low 0.964 | locus YBR021W, strain FUR4, active compounds read low 1.01 | locus YBR023C, strain chs3, active compounds read low 0.999 | locus YBR171W, strain sec66, active compounds read low 0.978 | locus YBR229C, strain ROT2, active compounds read low 1.01 | locus YBR231C, strain swc5, active compounds read low 0.992 | locus YBR279W, strain paf1, active compounds read low 0.992 | locus YCL011C, strain gbp2, active compounds read low 0.969 | locus YCL016C, strain dcc1, active compounds read low 0.997 | locus YCL029C, strain bik1, active compounds read low 1.01 | locus YCL061C, strain MRC1, active compounds read low 0.986 | locus YCL069W, strain vba3, active compounds read low 0.978 | locus YCR088W, strain abp1, active compounds read low 0.987 | locus YDL005C, strain med2, active compounds read low 0.967 | locus YDL035C, strain GPR1, active compounds read low 1.05 | locus YDL040C, strain nat1, active compounds read low 0.989 | locus YDL074C, strain BRE1, active compounds read low 1.04 | locus YDL101C, strain DUN1, active compounds read low 1.02 | locus YDL134C, strain PPH21, active compounds read low 1.01 | locus YDL185W, strain tfp1, active compounds read low 1 | locus YDL192W, strain arf1, active compounds read low 1.03 | locus YDR001C, strain nth1, active compounds read low 0.972 | locus YDR069C, strain doa4, active compounds read low 0.962 | locus YDR101C, strain arx1, active compounds read low 1 | locus YDR137W, strain rgp1, active compounds read low 0.998 | locus YDR159W, strain sac3, active compounds read low 0.925 | locus YDR162C, strain NBP2, active compounds read low 1.06 | locus YDR195W, strain ref2 0.918 | locus YDR297W, strain sur2, active compounds read low 0.986 | locus YDR318W, strain mcm21, active compounds read low 1.01 | locus YDR334W, strain swr1, active compounds read low 0.975 | locus YDR335W, strain msn5, active compounds read low 0.991 | locus YDR388W, active compounds read low 1.01 | locus YDR392W, strain spt3, active compounds read low 0.942 | locus YDR502C, strain sam2, active compounds read low 0.999 | locus YEL003W, strain gim4, active compounds read low 0.987 | locus YEL037C, strain rad23, active compounds read low 0.988 | locus YEL061C, strain CIN8 (second series), active compounds read low 0.961 | locus YEL061C, strain CIN8, active compounds read low 1.02 | locus YER015W, strain faa2, active compounds read low 1 | locus YER016W, strain bim1, active compounds read low 0.995 | locus YER110C, active compounds read low 1 | locus YER111C, strain swi4, active compounds read low 0.967 | locus YER155C, strain BEM2 (second series), active compounds read low 0.97 | locus YER155C, strain BEM2, active compounds read low 1.02 | locus YER167W, strain BCK2, active compounds read low 1.02 | locus YFR010W, strain ubp6, active compounds read low 0.962 | locus YGL078C, strain dbp3, active compounds read low 1.01 | locus YGL086W, strain mad1, active compounds read low 1.01 | locus YGL167C, strain pmr1, active compounds read low 0.954 | locus YGL173C, strain kem1, active compounds read low 0.99 | locus YGL227W, strain vid30, active compounds read low 0.97 | locus YGL240W, strain doc1, active compounds read low 0.945 | locus YGL248W, strain PDE1, active compounds read low 1.04 | locus YGL253W, strain hxk2, active compounds read low 0.995 | locus YGR135W, strain pre9, active compounds read low 1.01 | locus YGR252W, strain gcn5, active compounds read low 1.03 | locus YHR013C, strain ard1, active compounds read low 0.923 | locus YHR027C, strain rpn1, active compounds read low 0.993 | locus YHR030C, strain SLT2, active compounds read low 1.02 and 0.996 | locus YHR079C, strain IRE1 (second series), active compounds read low 0.995 | locus YHR079C, strain IRE1, active compounds read low 0.983 | locus YHR094C, strain hxt1, active compounds read low 0.992 | locus YHR129C, strain ARP1, active compounds read low 1.02 | locus YHR142W, strain chs7, active compounds read low 1.01 | locus YHR200W, strain rpn10, active compounds read low 1.01 | locus YIL066C, strain RNR3, active compounds read low 1.03 | locus YIL073C, strain SPO22, active compounds read low 1.06 | locus YIL125W, strain kgd1, active compounds read low 1.01 | locus YIR030C, strain dcg1, active compounds read low 1 | locus YJL092W, strain hpr5, active compounds read low 0.982 | locus YJL095W, strain BCK1 (second series), active compounds read low 0.996 | locus YJL095W, strain BCK1, active compounds read low 1.05 and 0.999 | locus YJL115W, strain asf1, active compounds read low 0.992 | locus YJL129C, strain trk1, active compounds read low 0.97 | locus YJL134W, strain LCB3, active compounds read low 1.03 | locus YJL154C, strain vps35, active compounds read low 0.983 | locus YJL164C, strain tpk1, active compounds read low 0.971 | locus YJL166W, strain qcr8, active compounds read low 0.993 | locus YJL168C, strain set2, active compounds read low 1.01 | locus YJL187C, strain SWE1 (second series), active compounds read low 1.03 | locus YJL187C, strain SWE1, active compounds read low 0.977 | locus YJR043C, strain POL32, active compounds read low 1.05 | locus YJR066W, strain TOR1, active compounds read low 0.905 | locus YKL009W, strain mrt4, active compounds read low 1.05 | locus YKL068W, active compounds read low 1.01 | locus YKL085W, strain MDH1 (second series), active compounds read low 1.02 | locus YKL085W, strain MDH1, active compounds read low 1.02 | locus YKL160W, strain elf1, active compounds read low 1 | locus YKR001C, strain vps1, active compounds read low 1.01 | locus YKR026C, strain gcn3, active compounds read low 0.945 | locus YKR091W, strain srl3, active compounds read low 0.968 | locus YLL001W, strain dnm1, active compounds read low 0.994 | locus YLL026W, active compounds read low 0.998 | locus YLL041C, strain sdh2, active compounds read low 1 | locus YLR027C, strain aat2, active compounds read low 0.986 | locus YLR039C, strain RIC1, active compounds read low 1.11 | locus YLR058C, strain SHM2, active compounds read low 1.03 | locus YLR102C, strain apc9, active compounds read low 0.99 | locus YLR113W, strain HOG1, active compounds read low 1.04 | locus YLR221C, strain rsa3, active compounds read low 0.97 | locus YLR258W, strain gsy2, active compounds read low 0.996 | locus YLR262C, strain YPT6 (second series), active compounds read low 0.992 | locus YLR262C, strain YPT6, active compounds read low 1.15 | locus YLR268W, strain sec22, active compounds read low 1.03 | locus YLR320W, strain mms22, active compounds read low 0.984 | locus YLR342W, strain FKS1 (second series), active compounds read low 1.04 | locus YLR342W, strain FKS1, active compounds read low 0.957 | locus YLR357W, strain rsc2, active compounds read low 0.948 | locus YLR370C, strain arc18, active compounds read low 0.955 | locus YLR371W, strain rom2, active compounds read low 1 | locus YLR384C, strain iki3, active compounds read low 0.937 | locus YLR418C, strain cdc73, active compounds read low 1.01 | locus YML016C, strain PPZ1, active compounds read low 1.02 | locus YML032C, strain rad52, active compounds read low 1.01 | locus YML120C, strain ndi1, active compounds read low 0.97 | locus YML124C, strain tub3, active compounds read low 1.01 | locus YMR058W, strain fet3, active compounds read low 0.97 | locus YMR078C, strain ctf18, active compounds read low 1 | locus YMR125W, strain sto1, active compounds read low 0.984 | locus YMR129W, active compounds read low 0.962 | locus YMR205C, strain PFK2, active compounds read low 0.95 | locus YMR223W, strain ubp8, active compounds read low 0.993 | locus YMR231W, strain pep5, active compounds read low 0.994 | locus YMR307W, strain GAS1, active compounds read low 1.08 | locus YNL067W, strain RPL9B, active compounds read low 1.03 | locus YNL071W, strain lat1, active compounds read low 0.994 | locus YNL128W, strain TEP1, active compounds read low 1.07 | locus YNL153C, strain GIM3, active compounds read low 1.01 | locus YNL183C, strain NPR1, active compounds read low 0.928 | locus YNL209W, strain ssb2, active compounds read low 0.983 | locus YNL233W, strain BNI4, active compounds read low 1.03 | locus YNL248C, strain rpa49, active compounds read low 1 | locus YNL250W, strain rad50, active compounds read low 1.03 | locus YNL271C, strain bni1, active compounds read low 1.01 | locus YNL298W, strain CLA4, active compounds read low 1 | locus YNL307C, strain MCK1, active compounds read low 0.996 | locus YNL322C, strain KRE1 (second series), active compounds read low 0.964 | locus YNR049C, strain mso1, active compounds read low 0.986 | locus YNR052C, strain pop2, active compounds read low 0.996 | locus YOL006C, strain TOP1, active compounds read low 1.22 | locus YOL012C, strain htz1 1.19 | locus YOL147C, strain pex11, active compounds read low 1 | locus YOR001W, strain rrp6, active compounds read low 1.01 | locus YOR061W, strain CKA2, active compounds read low 1.04 | locus YOR069W, strain VPS5, active compounds read low 1.01 | locus YOR070C, strain gyp1, active compounds read low 0.993 | locus YOR080W, strain dia2, active compounds read low 0.977 | locus YOR083W, strain WHI5, active compounds read low 1 | locus YOR106W, strain vam3, active compounds read low 1 | locus YOR136W, strain idh2, active compounds read low 1.01 | locus YOR144C, strain elg1, active compounds read low 1 | locus YOR184W, strain ser1, active compounds read low 1.05 | locus YOR231W, strain MKK1, active compounds read low 1 | locus YOR265W, strain rbl2, active compounds read low 0.96 | locus YOR270C, strain vph1, active compounds read low 0.986 | locus YOR290C, strain snf2, active compounds read low 0.921 | locus YOR316C, strain cot1, active compounds read low 0.993 | locus YPL051W, strain arl3, active compounds read low 1.01 | locus YPL078C, strain atp4, active compounds read low 0.988 | locus YPL106C, strain sse1, active compounds read low 0.944 | locus YPL240C, strain hsp82, active compounds read low 0.981 | locus YPL256C, strain CLN2, active compounds read low 0.978 | locus YPR119W, strain clb2, active compounds read low 1 | locus YPR141C, strain kar3, active compounds read low 1.01 | locus YPR163C, strain tif3, active compounds read low 1 | locus YPR167C, strain met16, active compounds read low 1.01 | strain wtn01, active compounds read low 1.02
